Hit rate of the full screen: of about 310,000 compounds, about 2,200 (0.71%) showed an effect of 50% or more. The effect is printed as a negative number. The full list was thinned out, with strong results kept by preference.

In this test the target is human ether-à-go-go-related gene (hERG) potassium channel (human, UniProt Q12809). Description: primary screen, population patch clamp on CHO cells stably expressing hERG; higher = less effect of the substance.
Chain of human ether-à-go-go-related gene (hERG) potassium channel (Q12809 whole entry, looked up): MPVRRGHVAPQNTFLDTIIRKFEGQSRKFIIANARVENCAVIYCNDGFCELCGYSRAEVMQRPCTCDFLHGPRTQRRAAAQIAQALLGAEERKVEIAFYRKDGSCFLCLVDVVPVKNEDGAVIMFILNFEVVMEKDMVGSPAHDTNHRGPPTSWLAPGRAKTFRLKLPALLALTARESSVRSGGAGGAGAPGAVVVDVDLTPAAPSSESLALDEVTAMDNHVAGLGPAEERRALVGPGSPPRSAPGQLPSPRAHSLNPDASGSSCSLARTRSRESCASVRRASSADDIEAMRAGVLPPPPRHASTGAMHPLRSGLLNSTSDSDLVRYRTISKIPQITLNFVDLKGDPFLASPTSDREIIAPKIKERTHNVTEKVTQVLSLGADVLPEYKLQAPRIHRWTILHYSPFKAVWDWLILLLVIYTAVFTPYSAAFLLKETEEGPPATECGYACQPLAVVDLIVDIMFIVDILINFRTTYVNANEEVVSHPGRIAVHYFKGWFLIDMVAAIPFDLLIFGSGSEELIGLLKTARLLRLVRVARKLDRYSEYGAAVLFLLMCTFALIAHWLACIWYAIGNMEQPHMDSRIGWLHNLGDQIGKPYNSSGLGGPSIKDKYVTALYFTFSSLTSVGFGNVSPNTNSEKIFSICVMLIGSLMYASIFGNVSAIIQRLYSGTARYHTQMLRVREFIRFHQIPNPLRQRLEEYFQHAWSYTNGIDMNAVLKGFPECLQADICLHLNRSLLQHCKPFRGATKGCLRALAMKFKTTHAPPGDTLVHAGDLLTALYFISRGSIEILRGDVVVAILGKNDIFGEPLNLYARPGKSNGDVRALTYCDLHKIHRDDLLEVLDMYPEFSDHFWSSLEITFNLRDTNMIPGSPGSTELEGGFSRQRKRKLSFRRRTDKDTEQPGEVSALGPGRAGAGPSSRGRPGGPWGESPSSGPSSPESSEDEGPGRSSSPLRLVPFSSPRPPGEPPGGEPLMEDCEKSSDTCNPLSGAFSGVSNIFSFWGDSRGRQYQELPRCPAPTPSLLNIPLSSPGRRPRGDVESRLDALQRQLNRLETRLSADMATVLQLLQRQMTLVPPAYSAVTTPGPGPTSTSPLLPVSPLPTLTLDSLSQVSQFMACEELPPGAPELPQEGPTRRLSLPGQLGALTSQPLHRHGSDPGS
On to `O=C(Cn1nc(Br)nc1Br)c1ccccc1`, for which the “hERG current change (%, negative = inhibition) at 1uM” value was 10.2%.

Turning to `COc1ccc(C[C@H]2CN3C(=NC[C@@H]3C(C)C)N2CCNC(=O)CCC2CCCCC2)cc1`, the “hERG current change (%, negative = inhibition) at 1uM” value is -86%.

As to `Cc1cccc(C)c1OCC(O)CN1CCN(c2ccccn2)CC1` (stereo not shown), the “hERG current change (%, negative = inhibition) at 1uM” value was -1.11%.

Turning to `CCCCCCCCCCCCOC1OC(CO)C(O)C(O)C1NC(C)=O` (stereo not shown), the “hERG current change (%, negative = inhibition) at 1uM” value is listed as 4.7%.

Turning to `Cc1cc(C)cc(NC(=S)NCCN(C2CCCCC2)C2CCCC2)c1`, the “hERG current change (%, negative = inhibition) at 1uM” value is given as -59.7%.

Turning to `COc1cccc(CCNC(=O)c2ccc(OC)c(OC3CCN(C(C)C)CC3)c2)c1`, the “hERG current change (%, negative = inhibition) at 1uM” value was -2.35%.

Regarding `COc1ccc(C(F)(F)F)cc1NC(=O)c1nc2nc(C)cc(C(F)F)n2n1`, the “hERG current change (%, negative = inhibition) at 1uM” value came to 17.2%.

In the case of `CCOP(=O)(OCC)/C(C#N)=C/c1ccc([N+](=O)[O-])cc1`, the “hERG current change (%, negative = inhibition) at 1uM” value is -4.07%.

For the compound `Cc1nn(CC(=O)N2CCOCC2)c(=O)c2nn(-c3ccccc3)c(C)c12`, the “hERG current change (%, negative = inhibition) at 1uM” value is 16.5%.

On to `CCN1CCN(c2ccc(S(=O)(=O)N3CCOCC3)cc2NC(=O)/C=C/c2ccc(C)cc2)CC1`, for which the “hERG current change (%, negative = inhibition) at 1uM” value was determined as -4.67%.

In the case of `CC(C)C(=O)N1CCN(c2nc(-c3ccc(Cl)cc3)cs2)CC1`, the “hERG current change (%, negative = inhibition) at 1uM” value is -69.6%.

As for `O=C(/C=C/c1ccccc1)N1CCN(c2ccccn2)CC1`, the “hERG current change (%, negative = inhibition) at 1uM” value was -3.17%.

Regarding `O=C(CSc1nc2c(sc3ccccc32)c(=O)n1CCc1ccccc1)NCc1ccco1`, the “hERG current change (%, negative = inhibition) at 1uM” value was 2.54%.

As to `COc1cccc(OCC(O)CN2CCC(Cc3ccccc3)CC2)c1.Cl` (stereo not shown), the “hERG current change (%, negative = inhibition) at 1uM” value is given as -55.6%.

For `C/C(Cl)=C/Cn1c(SC(C)C)nc2c1c(=O)[nH]c(=O)n2C`, the “hERG current change (%, negative = inhibition) at 1uM” value was 6.96%.

For the compound `CSc1ccc(/C=C(/NC(=O)c2ccccc2)C(=O)NCCN2CCOCC2)cc1`, the “hERG current change (%, negative = inhibition) at 1uM” value turned out to be -10.3%.

As to `Cc1ccccc1C(=O)c1cccn1CC(=O)NCCCN1CC(C)CC(C)C1` (stereo not shown), the “hERG current change (%, negative = inhibition) at 1uM” value is on record as -59%.

For the compound `CCOC(=O)C1(CCc2ccccc2)CCN(C2Cc3ccccc3C2)CC1`, the “hERG current change (%, negative = inhibition) at 1uM” value was -18.7%.

In the case of `CSc1ccc(CN2CCN(C(=O)c3ccc([N+](=O)[O-])cc3)CC2)cc1.O=C(O)C(=O)O`, the “hERG current change (%, negative = inhibition) at 1uM” value is listed as -78.1%.

With `CC1CN(C(C)C)C(C)CC1OC(=O)c1ccccc1` (stereo not shown), the “hERG current change (%, negative = inhibition) at 1uM” value is 16.7%.

With `Fc1ccccc1NC(=S)N1CCN(C/C=C/c2ccccc2)CC1`, the “hERG current change (%, negative = inhibition) at 1uM” value is reported as 7.89%.

Consider `O=C(NCCCN1CCN(c2ccccc2F)CC1)Nc1ccccc1[N+](=O)[O-]`, for which the “hERG current change (%, negative = inhibition) at 1uM” value is recorded as -51.1%.

Consider `Cc1nonc1OCCN1CCN(c2ccccc2[N+](=O)[O-])CC1.Cl`, for which the “hERG current change (%, negative = inhibition) at 1uM” value was -2.31%.

`O=S(=O)(Nc1nc(-c2ccccc2)cs1)c1cccc(C(F)(F)F)c1`: the “hERG current change (%, negative = inhibition) at 1uM” value worked out at 10.5%.

Turning to `CCOc1ccc(CCNC(=O)COC(=O)/C=C/c2ccco2)cc1OCC`, the “hERG current change (%, negative = inhibition) at 1uM” value is 15.9%.

For the compound `CSc1ccc(/C=c2\s/c(=C\C(=O)C(C)(C)C)n(CC(=O)NCCC3=CCCCC3)c2=O)cc1`, the “hERG current change (%, negative = inhibition) at 1uM” value amounted to -3.41%.

With `CCC(NC(=O)OCc1ccccc1)C(=O)Oc1ccc2ccc(=O)oc2c1` (stereo not shown), the “hERG current change (%, negative = inhibition) at 1uM” value was 18.8%.

As to `Cc1ccccc1CN1C2=NCCN2c2ccccc21.Cl`, the “hERG current change (%, negative = inhibition) at 1uM” value is on record as -13.7%.

For the compound `O=C1CC2(CCN(C(=O)c3ccc([N+](=O)[O-])cc3)CC2)Oc2ccccc21`, the “hERG current change (%, negative = inhibition) at 1uM” value is on record as -87.5%.

Turning to `O=C(Nc1ccc(F)cc1F)N1CCN(C/C=C/c2ccccc2)CC1`, the “hERG current change (%, negative = inhibition) at 1uM” value is reported as -15.3%.

As to `Cc1nc(SCCC(=O)O)c2cc(-c3ccccc3)sc2n1`, the “hERG current change (%, negative = inhibition) at 1uM” value came to 6.67%.

As for `COc1ccc(N(C(=O)/C=C/c2ccc(OC)c(OC)c2)C2=CC3CCC(C2)N3C)cc1.Cl` (stereo not shown), the “hERG current change (%, negative = inhibition) at 1uM” value is on record as -42.8%.

For the compound `Brc1ccc2c(c1)OCCOCCOc1cc(Br)ccc1OCCOCCOCCO2`, the “hERG current change (%, negative = inhibition) at 1uM” value is recorded as -6.77%.

Turning to `CCN(CC)CCCN1C(=O)CSC1c1ccc([N+](=O)[O-])cc1.Cl` (stereo not shown), the “hERG current change (%, negative = inhibition) at 1uM” value was -74.4%.

Take `O=C1C2CCCCN2C(=O)N1CCCCN1CCN(c2ccc(F)cc2)CC1` (stereo not shown): the “hERG current change (%, negative = inhibition) at 1uM” value came out at -7.05%.

`COc1ccc(N2CCN(CCCNC(=O)c3ccc(CS(=O)(=O)c4ccc(OC)cc4)o3)CC2)cc1`: the “hERG current change (%, negative = inhibition) at 1uM” value is -43.1%.

Turning to `COc1cc(O)c(C(CCN2CCCC(C)C2)c2ccc3c(c2)OCO3)c(OC)c1` (stereo not shown), the “hERG current change (%, negative = inhibition) at 1uM” value is reported as -84.1%.

Take `c1coc(CNc2ncnc3sc4c(c23)CCCCC4)c1`: the “hERG current change (%, negative = inhibition) at 1uM” value is listed as -16%.

For the compound `COc1ccc(OC)c(NC(=O)CN2CCC(NC(=O)c3ccccc3C)CC2)c1`, the “hERG current change (%, negative = inhibition) at 1uM” value was found to be -4.31%.

As for `CC(=O)Nc1cccc(OCc2c(F)cccc2Cl)c1`, the “hERG current change (%, negative = inhibition) at 1uM” value is 4.98%.

On to `C/C(=N\N=C(c1ccccc1)c1ccccc1)c1ccco1`, for which the “hERG current change (%, negative = inhibition) at 1uM” value turned out to be 5.46%.

Turning to `COC(=O)CC1NCCc2cc(OC)c(OC)cc21` (stereo not shown), the “hERG current change (%, negative = inhibition) at 1uM” value is 5.12%.

Consider `COc1cc2c3nnc(-c4ccc(F)cc4)c-3cn(Cc3ccc(C)cc3)c2cc1OC`, for which the “hERG current change (%, negative = inhibition) at 1uM” value was determined as 13.5%.

For the compound `O=C(CCc1ccccc1)Nc1ccc2ccccc2n1`, the “hERG current change (%, negative = inhibition) at 1uM” value is listed as -2.39%.

On to `CCN1/C(=C/C=C/c2sc3ccccc3[n+]2CC)Sc2ccccc21.[I-]`, for which the “hERG current change (%, negative = inhibition) at 1uM” value is recorded as -36.8%.

In the case of `CCOC(CNC(=O)Cn1nc(C)c2ccccc21)OCC`, the “hERG current change (%, negative = inhibition) at 1uM” value stood at 8.42%.

(Values after article PMC4336329 (PLoS ONE, 2015).)
